DT40 TDP1 no CPT: qHTS for Inhibitors of human tyrosyl-DNA phosphodiesterase 1 (TDP1): qHTS in cells in absence of CPT. DT40 Tdp1-/- hTDP1 cells, no CPT, ATP luminescence, 48 h. Potency, µM (doses to about 46.2 µM), inactives show at the top dose activity change, negative = growth inhibition, actives largely listed as inhibitors. 420,000 compounds, 15% hits. AID 686978, 2013; further: nearly all actives have a fitted effect of over 55% in size
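Readout: luminescence from CellTiter-Glo after 30 min in the dark at RT. Cells: DT40 Tdp1-/- with stable hTDP1, 400/well. Exposure: compounds alone, ≥48 hr, 37 °C.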
VP16 counter: counter-screen for ROR gamma inhibitors: Gal4-VP16 reporter | Potency, µM (highest dose often 53.6 µM), inactives show at the top dose activity, negative = inhibition, actives largely listed as inhibitors | Drosophila S2 Gal4-VP16 UAS-luciferase, luminescence, 20 h | 310,000 compounds, 3.5% hits;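 further: Gal4-VP16 expression switched on by copper sulfate through the metallothionein promoter; nearly all actives have a fitted effect of over 50% in size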
RORgamma inh: ROR gamma (mouse) transcription inhibition | Drosophila S2 Gal4-RORgamma UAS-luciferase reporter, 20 h | P51450 | Potency, µM (titrated, usually from 53.6 µM), for inactives: top-dose activity change, negative = inhibition, most hits filed as inhibitors | AID 2551 | 310,000 compounds, 5.4% hits; further: nearly all actives have a fitted effect of over 60% in size
Target sequence (P51450 whole entry, looked up, the tested form may be a part): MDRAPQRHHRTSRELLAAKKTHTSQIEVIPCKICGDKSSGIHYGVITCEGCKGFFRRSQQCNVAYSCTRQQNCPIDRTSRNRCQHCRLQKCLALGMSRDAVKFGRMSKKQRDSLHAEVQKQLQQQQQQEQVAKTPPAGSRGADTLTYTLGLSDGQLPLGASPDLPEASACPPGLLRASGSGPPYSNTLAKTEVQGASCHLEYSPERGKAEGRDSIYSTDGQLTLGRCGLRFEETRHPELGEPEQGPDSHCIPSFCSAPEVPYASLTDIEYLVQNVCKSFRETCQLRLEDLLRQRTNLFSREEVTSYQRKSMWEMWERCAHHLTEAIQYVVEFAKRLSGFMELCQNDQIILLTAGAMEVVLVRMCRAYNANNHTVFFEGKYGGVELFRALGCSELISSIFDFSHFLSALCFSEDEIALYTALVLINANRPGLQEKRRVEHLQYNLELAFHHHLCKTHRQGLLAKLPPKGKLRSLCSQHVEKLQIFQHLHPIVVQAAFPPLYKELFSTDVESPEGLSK
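Compounds are pin-transferred onto Drosophila Schneider cells expressing a copper-inducible Gal4–ROR gamma transactivation domain fusion. After 1 hr, copper sulfate is added to 700 uM final; luciferase is read 20 hr later.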
TDP1 block: blocks human tyrosyl-DNA phosphodiesterase 1; Q9NUW8; recombinant TDP1, AlphaScreen DNA substrate cleavage; Potency, µM (series often up to 130 µM), for inactives: at the top dose activity change, negative = inhibition, actives largely listed as inhibitors; 350,000 compounds, 0.28% hits; AID 485290; further: nearly all actives have a fitted effect of over 40% in size
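Signal: AlphaScreen proximity between streptavidin donor and anti-FITC acceptor beads on intact substrate. Reaction: Tdp1 1 nM, substrate 15 nM final, 5 min RT after 15 min compound preincubation.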
TDP1 cell CPT: growth inhibition of DT40 Tdp1-/-;hTDP1 cells with camptothecin (screen for TDP1 inhibitors); Potency, µM (series often up to 46.2 µM), inactives show at the top dose activity change, negative = growth inhibition, usual class: inhibitors; 420,000 compounds, 12% hits; chicken DT40 Tdp1-/-;hTDP1 cells + 20 nM CPT, ATP luminescence, 48 h; AID 686979; further: nearly all actives have a fitted effect of over 55% in size
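Chicken DT40 Tdp1-/- cells stably complemented with human TDP1 were seeded at 400 cells/well in medium containing 20 nM camptothecin, exposed to pin-transferred compounds, and grown at 37 °C for at least 48 hr. Viability was read as ATP luminescence.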
* = called active by the depositor; ? = inconclusive; / = no result shown; [ ] = remark or other dose. An excerpt weighted towards active compounds, which were near 19% of everything screened. The call rests on the fitted dose curve; in most records, active means well fitted curve in the direction sought with a large enough effect; inconclusive means small, poorly fitted or top-dose-only effect, or another doubt; inactive means no such curve, though single readings can be large; an effect the other way counts as inactive or inconclusive. On the % scale 0 is the no-effect control and ±100 the full control effect; potency means the concentration at half of the fitted maximal effect.

SMILES	DT40 TDP1 no CPT	VP16 counter	RORgamma inh	TDP1 block	TDP1 cell CPT
CN(C)c1ccc(/C=N/Nc2nc3ccccc3o2)cc1	-7%	11µM*	6.3µM*	/	?
S=c1[nH]nc(COc2ccccc2)n1/N=C/C(Cl)=C/c1ccccc1	16µM*	?	7.9µM*	13%	23µM*
COC(=O)C1CSC2c3ccccc3C(=O)N12 (configuration not stated)	?	/	/	/	18µM*
Cc1ccc(S(=O)(=O)Nc2ccccc2)cc1C(=O)N1CCCC1	-1%	-9%	-6%	-3%	-4%
CN(c1ccccc1)S(=O)(=O)c1cccc(NC(=O)CN2CCc3ccccc3C2)c1	?	16%	35%	8%	0%
CC(=O)Nc1cccc(C(=O)Nc2ccc(S(=O)(=O)NC3=NCCCCC3)cc2)c1	0%	/	/	/	3%
FC(F)(F)C1=Nc2cccc3cccc(c23)N1	4.6µM*	/	/	/	4.1µM*
CCCNC(=O)C1CCC(Cn2c(=O)c3sccc3n(Cc3ccccc3C)c2=O)CC1 (configuration not stated)	-23%	/	/	2%	-13%
CSCCC1NC(=O)N(CC(=O)Nc2cc(C)on2)C1=O (configuration not stated)	15%	/	/	0%	-4%
CSc1ccc(/C=N/NC(=O)c2cccc(O)c2)cc1	?	2.2µM*	-40%	2%	?
Cc1cnc(C)c(-c2ccc(F)c3c2OC(CNC(=O)/C=C/c2cccs2)C3)n1 (configuration not stated)	21µM*	/	/	/	?
Cc1ccc(OCc2nnc(SCC(=O)NCc3ccccc3)n2C)cc1	3%	-5%	2%	0%	7%
COc1ccc(CN(C)C[C@@H]2OCCCC[C@H](C)Oc3ccc(NC(=O)Cc4ccccc4)cc3C(=O)N([C@@H](C)CO)C[C@@H]2C)cc1	23µM*	/	/	/	8%
CCOC(=O)N1CCC(Nc2c(N3CCN(c4cccc(C(F)(F)F)c4)CC3)c(=O)c2=O)CC1	?	?	?	3%	23µM*
N/C(=N\OC(=O)c1cccs1)c1cccc(Br)c1	-11%	-14%	-1%	2%	4%
CN(C)S(=O)(=O)N(CC(=O)Nc1ccc(F)c(F)c1)c1ccccc1	-10%	8%	19%	1%	-17%
CN(Cc1ccccc1)C(=O)COC(=O)c1ccccc1NS(=O)(=O)c1cccc(N)c1	?	-4%	2%	3%	?
Cc1[nH]c(=O)[nH]c(=O)c1/C=N/NC(=O)[C@H](C)N	?	?	112µM*	-10%	-4%
COc1ccc(C2CC(c3cccs3)=NN2C(=O)c2ccco2)cc1OC (configuration not stated)	-17%	5%	32%	4%	1%
CCn1cc(C(=O)N2CCN(c3ccc(C(C)=O)cc3)CC2)c2cc(OC)c(OC)cc2c1=O	-22%	-8%	-4%	3%	?
COc1ccccc1N(CC(=O)NCCSCc1ccccc1)S(=O)(=O)c1ccccc1	23µM*	/	/	/	?
O=C(O)C1CC(=O)N(CCc2c[nH]c3ccccc23)C1 (configuration not stated)	0%	8%	2%[10 µM]	2%	-2%
COc1cccc(C2c3c(ncn(-c4ccc5c(c4)OCO5)c3=N)Oc3ccc4ccccc4c32)c1 (configuration not stated)	/	/	/	5%	/
CN(Cc1ccccc1)C(=O)CSc1nc2ccccc2n1Cc1ccccc1F	6.5µM*	/	/	4%	?
COCCNc1nc(Oc2cccc3ccccc23)c2sccc2n1	16µM*	/	/	/	12µM*
SMILES	DT40 TDP1 no CPT	VP16 counter	RORgamma inh	TDP1 block	TDP1 cell CPT
Cc1ccc(Cl)cc1N(Cc1ccc(C(=O)NCc2cccnc2)cc1)S(=O)(=O)c1ccccc1	1%	?	?	11%	5%
O=C(c1ccc(Br)o1)N1CCN(c2ccc3nnc(-c4ccc(F)cc4)n3n2)CC1	18µM*	-14%	41%	9%	?
COc1ccc(-c2cc(C)no2)cc1S(=O)(=O)NCc1cccs1	15µM*	/	/	3%	15µM*
CN(C)c1ccc(C(CNC(=O)c2ccc(C(C)(C)C)cc2)N2CCCC2)cc1 (configuration not stated)	7.3µM*	/	/	9%	13µM*
CCOC(=O)c1sc(NC(=O)c2ccco2)c(C#N)c1C	-25%	16%	?	0%	-9%
COc1ccc(N2C(=O)C(=O)/C(=C(/O)c3ccc(C)cc3)C2c2cccnc2)cc1 (configuration not stated)	1%	?	-3%	5%	10%
COc1ccc(CCNC(=O)CSc2nc3[nH]c(=O)cc(O)c3s2)cc1	10%	/	/	0%	9%
CN(N)C(=S)NCc1ccccc1	-8%	4%	-20%	5%	-7%
Cc1ccc([N+](=O)[O-])cc1NC(=O)Nc1cccc(F)c1	9.2µM*	?	?	-4%	4.6µM*
CCOc1ccc(-n2c(SCC(=O)NCc3ccco3)nnc2-c2c[nH]c3ccccc23)cc1	13µM*	-8%	40%	10%	?
COC(=O)c1ccccc1NC(=O)c1nc(S(=O)(=O)Cc2ccccc2)ncc1Cl	1.3µM*	3.2µM*	?	7%	2.9µM*
CCN(CC)S(=O)(=O)c1ccc(/C=C/C(=O)OCC(=O)NCc2ccc3c(c2)OCO3)cc1	?	2%	17%	8%	?
O=C(NCc1ccc2c(c1)OCO2)C1CCN(S(=O)(=O)c2ccc(Br)s2)CC1	21µM*	4%	7%	4%	-22%
CSc1nnc(NC(=O)c2nc(S(=O)(=O)Cc3ccccc3F)ncc2Cl)s1	-84%	10µM*	16µM*	3%	2.9µM*
O=C(Cc1ccccc1)Nc1nc(-c2ccc(F)c(F)c2)cs1	?	-5%	11%	/	1.8µM*
O=C(CCN1C(=O)C2CCCCC2C1=O)Nc1nc2ccc(F)cc2s1 (configuration not stated)	?	/	/	1%	-30%
CN(C)CCCN(C(=O)c1ccc(C(=O)c2ccccc2)cc1)c1nc2ccc(F)cc2s1	?	-24%	7%	6%	?
COc1cccc(NC(=S)NN=C2CCC(C(C)(C)C)CC2)c1 (configuration not stated)	?	3%	?	8%	?
COc1ccc(N2C(=O)C(Cl)=C(Nc3c(C)n(C)n(-c4ccccc4)c3=O)C2=O)cc1	5.8µM*	19%	?	6%	2.6µM*
CCOc1ccc(S(=O)(=O)N2CCC(C(=O)Nc3ccccc3N3CCCC3)CC2)cc1	21µM*	/	/	/	?
O=C(CNc1ccc2ccccc2c1)NNC1=NCCC1	-18%	4µM*	2.8µM*	3%	-7%
CCOc1ccc(/C=C/C(=O)Nc2sc3c(c2C(=O)OC)C(C(=O)OC)CC3)cc1 (configuration not stated)	9.2µM*	/	/	-13%[12.3 µM]	9.2µM*

Bioassay records (PubChem)
